# Source: the supplement of paper PMC4466140
# Assays:
# Test in all cases: SPOT peptide array binding signal intensity (averaged, normalized) (arbitrary units (background-subtracted, floor 0; scale differs between SH3 domains)); higher = stronger binding of the SH3 domain to the peptide
# AgAbp1 = biological target: AgAbp1
# Method in brief: (§1)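 Spot intensities were captured after detection with anti-GST antibody, an HRP-linked anti-mouse secondary and luminol, and quantified with Genespotter. The probes were GST-fused SH3 domains from four yeast species, produced in E. coli BL21(DE3), purified on glutathione Sepharose and incubated at 10 μg/ml overnight at 4°C on cellulose-bound synthetic 15-mer peptides with cysteines replaced by serines. Binding signal is the normalized, background-subtracted spot intensity averaged over replicates, and its arbitrary units differ between domains.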
# AgBbc1 = biological target: AgBbc1
# Method in brief: as §1
# AgBem1-D1 = biological target: AgBem1-D1
# Method in brief: as §1
# AgBzz1-D1 = biological target: AgBzz1-D1
# Method in brief: as §1
# AgBzz1-D2 = biological target: AgBzz1-D2
# Method in brief: as §1
# AgCyk3 = biological target: AgCyk3
# Method in brief: as §1
# AgFus1 = biological target: AgFus1
# Method in brief: as §1
# AgHof1 = biological target: AgHof1
# Method in brief: as §1
# AgHse1 = biological target: AgHse1
# Method in brief: as §1
# AgLsb1 = biological target: AgLsb1
# Method in brief: as §1
# AgLsb4 = biological target: AgLsb4
# Method in brief: as §1
# AgMyo5 = biological target: AgMyo5
# Method in brief: as §1
# AgNbp2 = biological target: AgNbp2
# Method in brief: as §1
# AgRvs167 = biological target: AgRvs167
# Method in brief: as §1
# AgSho1 = biological target: AgSho1
# Method in brief: as §1
# AgSla1-D1-D2 = biological target: AgSla1-D1-D2
# Method in brief: as §1
# AgSla1-D3 = biological target: AgSla1-D3
# Method in brief: as §1
# CaAbp1-D1 = biological target: CaAbp1-D1
# Method in brief: as §1
# CaAbp1-D2 = biological target: CaAbp1-D2
# Method in brief: as §1
# CaBbc1 = biological target: CaBbc1
# Method in brief: as §1
# CaBem1-D1 = biological target: CaBem1-D1
# Method in brief: as §1
# CaBzz1-D1 = biological target: CaBzz1-D1
# Method in brief: as §1
# CaBzz1-D2 = biological target: CaBzz1-D2
# Method in brief: as §1
# CaCyk3 = biological target: CaCyk3
# Method in brief: as §1
# CaFus1 = biological target: CaFus1
# Method in brief: as §1
# CaHof1 = biological target: CaHof1
# Method in brief: as §1
# CaHse1 = biological target: CaHse1
# Method in brief: as §1
# CaLsb1 = biological target: CaLsb1
# Method in brief: as §1
# CaLsb4 = biological target: CaLsb4
# Method in brief: as §1
# CaMyo5 = biological target: CaMyo5
# Method in brief: as §1
# CaNbp2 = biological target: CaNbp2
# Method in brief: as §1
# CaRvs167 = biological target: CaRvs167
# Method in brief: as §1
# CaRvs167-3 = biological target: CaRvs167-3
# Method in brief: as §1
# CaSho1 = biological target: CaSho1
# Method in brief: as §1
# CaSla1-D1-D2 = biological target: CaSla1-D1-D2
# Method in brief: as §1
# CaSla1-D3 = biological target: CaSla1-D3
# Method in brief: as §1
# ScAbp1 = biological target: ScAbp1
# Method in brief: as §1
# ScBbc1 = biological target: ScBbc1
# Method in brief: as §1
# ScBem1-D1 = biological target: ScBem1-D1
# Method in brief: as §1
# ScBzz1-D1 = biological target: ScBzz1-D1
# Method in brief: as §1
# ScBzz1-D2 = biological target: ScBzz1-D2
# Method in brief: as §1
# ScCyk3 = biological target: ScCyk3
# Method in brief: as §1
# ScFus1 = biological target: ScFus1
# Method in brief: as §1
# ScHof1 = biological target: ScHof1
# Method in brief: as §1
# ScHse1 = biological target: ScHse1
# Method in brief: as §1
# ScLsb1 = biological target: ScLsb1
# Method in brief: as §1
# ScLsb2 = biological target: ScLsb2
# Method in brief: as §1
# ScLsb3 = biological target: ScLsb3
# Method in brief: as §1
# ScLsb4 = biological target: ScLsb4
# Method in brief: as §1
# ScMyo3 = biological target: ScMyo3
# Method in brief: as §1
# ScMyo5 = biological target: ScMyo5
# Method in brief: as §1
# ScNbp2 = biological target: ScNbp2
# Method in brief: as §1
# ScPex13 = biological target: ScPex13
# Method in brief: as §1
# ScRvs167 = biological target: ScRvs167
# Method in brief: as §1
# ScSho1 = biological target: ScSho1
# Method in brief: as §1
# ScSla1-D1-D2 = biological target: ScSla1-D1-D2
# Method in brief: as §1
# ScSla1-D3 = biological target: ScSla1-D3
# Method in brief: as §1
# SpAbp1-D1 = biological target: SpAbp1-D1
# Method in brief: as §1
# SpBbc1 = biological target: SpBbc1
# Method in brief: as §1
# SpBzz1-D1 = biological target: SpBzz1-D1
# Method in brief: as §1
# SpBzz1-D2 = biological target: SpBzz1-D2
# Method in brief: as §1
# SpCyk3 = biological target: SpCyk3
# Method in brief: as §1
# SpHof1 = biological target: SpHof1
# Method in brief: as §1
# SpHof1-2 = biological target: SpHof1-2
# Method in brief: as §1
# SpHof1-3 = biological target: SpHof1-3
# Method in brief: as §1
# SpHse1 = biological target: SpHse1
# Method in brief: as §1
# SpLsb1 = biological target: SpLsb1
# Method in brief: as §1
# SpLsb4 = biological target: SpLsb4
# Method in brief: as §1
# SpMyo1 = biological target: SpMyo1
# Method in brief: as §1
# SpNbp2 = biological target: SpNbp2
# Method in brief: as §1
# SpPex13 = biological target: SpPex13
# Method in brief: as §1
# SpRvs167 = biological target: SpRvs167
# Method in brief: as §1
# SpSla1-D1-D2 = biological target: SpSla1-D1-D2
# Method in brief: as §1
# SpSla1-D3 = biological target: SpSla1-D3
# Method in brief: as §1
binder,measurement,setting,value
APPPPPRRATPEKKP,SPOT peptide array binding signal intensity,AgAbp1,79
same,SPOT peptide array binding signal intensity,AgBbc1,202
same,SPOT peptide array binding signal intensity,AgBem1-D1,24.5
same,SPOT peptide array binding signal intensity,AgBzz1-D1,84
same,SPOT peptide array binding signal intensity,AgBzz1-D2,29.5
same,SPOT peptide array binding signal intensity,AgCyk3,≤ 0
same,SPOT peptide array binding signal intensity,AgFus1,≤ 0
same,SPOT peptide array binding signal intensity,AgHof1,0.75
same,SPOT peptide array binding signal intensity,AgHse1,17
same,SPOT peptide array binding signal intensity,AgLsb1,17.5
same,SPOT peptide array binding signal intensity,AgLsb4,192
same,SPOT peptide array binding signal intensity,AgMyo5,4
same,SPOT peptide array binding signal intensity,AgNbp2,≤ 0
same,SPOT peptide array binding signal intensity,AgRvs167,209
same,SPOT peptide array binding signal intensity,AgSho1,1.5
same,SPOT peptide array binding signal intensity,AgSla1-D1-D2,≤ 0
same,SPOT peptide array binding signal intensity,AgSla1-D3,1.5
same,SPOT peptide array binding signal intensity,CaAbp1-D1,62
same,SPOT peptide array binding signal intensity,CaAbp1-D2,58
same,SPOT peptide array binding signal intensity,CaBbc1,368
same,SPOT peptide array binding signal intensity,CaBem1-D1,1
same,SPOT peptide array binding signal intensity,CaBzz1-D1,1050
same,SPOT peptide array binding signal intensity,CaBzz1-D2,156
same,SPOT peptide array binding signal intensity,CaCyk3,18.5
same,SPOT peptide array binding signal intensity,CaFus1,52.5
same,SPOT peptide array binding signal intensity,CaHof1,73
same,SPOT peptide array binding signal intensity,CaHse1,3
same,SPOT peptide array binding signal intensity,CaLsb1,≤ 0
same,SPOT peptide array binding signal intensity,CaLsb4,1860
same,SPOT peptide array binding signal intensity,CaMyo5,2.5
same,SPOT peptide array binding signal intensity,CaNbp2,53
same,SPOT peptide array binding signal intensity,CaRvs167,94.7
same,SPOT peptide array binding signal intensity,CaRvs167-3,1
same,SPOT peptide array binding signal intensity,CaSho1,≤ 0
same,SPOT peptide array binding signal intensity,CaSla1-D1-D2,1170
same,SPOT peptide array binding signal intensity,CaSla1-D3,3
same,SPOT peptide array binding signal intensity,ScAbp1,69
same,SPOT peptide array binding signal intensity,ScBbc1,54.8
same,SPOT peptide array binding signal intensity,ScBem1-D1,≤ 0
same,SPOT peptide array binding signal intensity,ScBzz1-D1,14
same,SPOT peptide array binding signal intensity,ScBzz1-D2,10
same,SPOT peptide array binding signal intensity,ScCyk3,≤ 0
same,SPOT peptide array binding signal intensity,ScFus1,3
same,SPOT peptide array binding signal intensity,ScHof1,9.75
same,SPOT peptide array binding signal intensity,ScHse1,30
same,SPOT peptide array binding signal intensity,ScLsb1,43.8
same,SPOT peptide array binding signal intensity,ScLsb2,9
same,SPOT peptide array binding signal intensity,ScLsb3,1690
same,SPOT peptide array binding signal intensity,ScLsb4,375
same,SPOT peptide array binding signal intensity,ScMyo3,111
same,SPOT peptide array binding signal intensity,ScMyo5,29.5
same,SPOT peptide array binding signal intensity,ScNbp2,≤ 0
same,SPOT peptide array binding signal intensity,ScPex13,89.2
same,SPOT peptide array binding signal intensity,ScRvs167,963
same,SPOT peptide array binding signal intensity,ScSho1,56
same,SPOT peptide array binding signal intensity,ScSla1-D1-D2,459
same,SPOT peptide array binding signal intensity,ScSla1-D3,3.25
same,SPOT peptide array binding signal intensity,SpAbp1-D1,165
same,SPOT peptide array binding signal intensity,SpBbc1,2.5
same,SPOT peptide array binding signal intensity,SpBzz1-D1,814
same,SPOT peptide array binding signal intensity,SpBzz1-D2,1.25
same,SPOT peptide array binding signal intensity,SpCyk3,3
same,SPOT peptide array binding signal intensity,SpHof1,15.8
same,SPOT peptide array binding signal intensity,SpHof1-2,17
same,SPOT peptide array binding signal intensity,SpHof1-3,270
same,SPOT peptide array binding signal intensity,SpHse1,42.5
same,SPOT peptide array binding signal intensity,SpLsb1,10.2
same,SPOT peptide array binding signal intensity,SpLsb4,1240
same,SPOT peptide array binding signal intensity,SpMyo1,998
same,SPOT peptide array binding signal intensity,SpNbp2,≤ 0
same,SPOT peptide array binding signal intensity,SpPex13,1
same,SPOT peptide array binding signal intensity,SpRvs167,999
same,SPOT peptide array binding signal intensity,SpSla1-D1-D2,112
same,SPOT peptide array binding signal intensity,SpSla1-D3,3
